{"source": "the supplement of paper PMC11417369", "note": "± gives the standard deviation of the averaged measurements. Whole data set: some 25,000 sequences, median “ln(normalized median fluorescence intensity)” near 8.9, cut for the highest 2% near 10. Shown is part of a subset that was picked to be rich in the highest values."}
{"system": "PfAP2-LT AP2 domain (GST-tagged)", "assay": "gcPBM binding intensity (ln(normalized median fluorescence intensity)); higher = stronger DNA binding", "summary_of_the_method": "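Alexa488 anti-GST antibody, scanned at 488 nm, detected GST-tagged P. falciparum DNA-binding domains that had been expressed in E. coli and incubated for 1 h on an Agilent 4 × 180k array. The array carried primer-extended double-stranded 36-bp intergenic genomic probes and negative controls. Binding intensity is the highest Masliner-normalised natural-log median intensity across replicate spots of either orientation of each probe.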"}
{"sequence": "CATACCTATAGACACACACACACACGCACGCACAAA [CACACA_site6374]", "gcPBM binding intensity (ln)": "10 ± 0.18"}
{"sequence": "TTTATTAATGGACACACACACACACCCAAAATAAAA [CACACA_site4294]", "gcPBM binding intensity (ln)": "10 ± 0.13"}
{"sequence": "TTCAAAATAAAAAATTCACACACATATATATATATA [CACACA_site8653]", "gcPBM binding intensity (ln)": "9.44 ± 0.17"}
{"sequence": "TTTTTAGAAAAGGTTATAAAAAATTAATTGAAAAAA [GTGCAC_negctrl_site289]", "gcPBM binding intensity (ln)": "8.05 ± 0.47"}
{"sequence": "TTAAAAAATCACAACACACACACACGCAAAAAAAAA [CACACA_site6793]", "gcPBM binding intensity (ln)": "10.1 ± 0.21"}
{"sequence": "TTATGAATACTTCAAGTGCATTTATTTTATATGACA", "gcPBM binding intensity (ln)": "8.63 ± 0.48"}
{"sequence": "TGAACACAGACAAATACACACAAAAAAAATAAATAA [CACACA_site4298]", "gcPBM binding intensity (ln)": "9.28 ± 0.57"}
{"sequence": "CTTCATAAAAATTGCACACATATAATAATGTACATA [CACACA_site2212]", "gcPBM binding intensity (ln)": "8.96 ± 0.36"}
{"sequence": "TATACGCAGAAACACACACACATACACCCACATACA [CACACA_site1723]", "gcPBM binding intensity (ln)": "10 ± 0.26"}
{"sequence": "TGGGAGCACAGACACACACACACACCCATATATATA [CACACA_site335]", "gcPBM binding intensity (ln)": "9.98 ± 0.36"}
{"sequence": "GAGCCCAAAAAATTAGGTACGTATAAAGAGGTATTT [XGTACX_site5348]", "gcPBM binding intensity (ln)": "8.8 ± 0.54"}
{"sequence": "ATAAAATACAGATAAACACACATATAAACACCCATA [CACACA_site5381]", "gcPBM binding intensity (ln)": "9.56 ± 0.32"}
{"sequence": "AATACATACAGACACACACACACATATAAATAAATA [CACACA_site7642]", "gcPBM binding intensity (ln)": "10.1 ± 0.38"}
{"sequence": "CACGCATACAGACACACACACACACCGATATATATA [CACACA_site8113]", "gcPBM binding intensity (ln)": "10.1 ± 0.37"}
{"sequence": "AGAGATATAAGAAAAGCACACACACCCAAAAAAAAA [CACACA_site8917]", "gcPBM binding intensity (ln)": "9.96 ± 0.29"}
{"sequence": "TTTTATAGAGTGTATACATGCAATACCACATAAAAT [TGCATGCA_site476]", "gcPBM binding intensity (ln)": "8.79 ± 0.43"}
{"sequence": "AAACAAAAAAAATAAGCACACATATATATATATATA [CACACA_site8173]", "gcPBM binding intensity (ln)": "9.6 ± 0.57"}
{"sequence": "ATAAAAATATAATTGAGTACATATGAATAGTCCTAT [XGTACX_site6281]", "gcPBM binding intensity (ln)": "8.65 ± 0.42"}
{"sequence": "TAATTATGCCAACACACACACACACCCAACTAAAAA [CACACA_site8823]", "gcPBM binding intensity (ln)": "9.965 ± 0.092"}
{"sequence": "GAATATTAAACAAACACACACACATATATTTATATA [CACACA_site7563]", "gcPBM binding intensity (ln)": "9.73 ± 0.27"}
{"sequence": "TGAACATGTTAAAATAAACACACAGCTAAGGTTTTT [CACACA_site7934]", "gcPBM binding intensity (ln)": "8.94 ± 0.4"}
{"sequence": "TGGTTACTGTCATTAGTTATTTCTTGTTGACAATTA [CACACA_negctrl_site416]", "gcPBM binding intensity (ln)": "8.79 ± 0.41"}
{"sequence": "TTTTTTCTTTTATGTGAAATGTAATATTGTTATATA [GTGCAC_negctrl_site715]", "gcPBM binding intensity (ln)": "8.51 ± 0.52"}
{"sequence": "ATAAAATAAAACAACACACACGAATGTATAAATATA [CACACA_site4643]", "gcPBM binding intensity (ln)": "9.53 ± 0.36"}
{"sequence": "ATAAGAAAAGGACACACACACAAAAAAAAAAAAAAA [CACACA_site7351]", "gcPBM binding intensity (ln)": "9.48 ± 0.51"}
{"sequence": "TATTTTTATATATAATCACACATTGGAATGTTCTAA [CACACA_site5540]", "gcPBM binding intensity (ln)": "8.67 ± 0.44"}
{"sequence": "AAAAAAGATAATTATGCACACACACCCACCCACCCA [CACACA_site8825]", "gcPBM binding intensity (ln)": "10.085 ± 0.0071"}
{"sequence": "ATATATCAAAATAATTGTACAAATTTTATATAATTT [XGTACX_site7249]", "gcPBM binding intensity (ln)": "8.53 ± 0.47"}
{"sequence": "GATACATAGAAACACACACACATACATATATACATA [CACACA_site3438]", "gcPBM binding intensity (ln)": "9.92 ± 0.26"}
{"sequence": "ATAAATATTAAAAGTACACACAGATACACTAATTAT [CACACA_site1808]", "gcPBM binding intensity (ln)": "9.16 ± 0.36"}
{"sequence": "TTAATATAAGCAAATACACACACACCGATATATATA [CACACA_site9269]", "gcPBM binding intensity (ln)": "9.8 ± 0.26"}
{"sequence": "AAAACACGCGGACACACACACACACGCCCACATATA [CACACA_site7105]", "gcPBM binding intensity (ln)": "10.1 ± 0.33"}
{"sequence": "ATAAATAAAATATGCACACAAATATAGGAAACAACA [CACACA_site2561]", "gcPBM binding intensity (ln)": "9.38 ± 0.38"}
{"sequence": "CAAATACAGAAACACACACACATATACATATATATA [CACACA_site3498]", "gcPBM binding intensity (ln)": "9.77 ± 0.19"}
